One may read the AC50 as the concentration at which the activity in the assay is half-maximal.

This is an account of results in PubChem BioAssay AID1851 (National Center for Advancing Translational Sciences (NCATS), 2009).

The structures appear in SMILES notation. Among all 16,000 compounds or so, about 5,100 (32%) were called active. About 25% were inconclusive and are not listed. The list shows a part of the results. Unmarked numbers belong to inactive results. Calls come from the whole dose curve; as a rule, active = well fitted curve in the direction sought with a large enough effect; inconclusive = small, poorly fitted or top-dose-only effect, or effect the other way; inactive = no such curve, though single readings can be large or run the other way.
% is set by controls: 0 for no effect and ±100 for the full control effect.

Cytochrome P450 3A4 (Homo sapiens), sequence (P08684 whole entry, looked up): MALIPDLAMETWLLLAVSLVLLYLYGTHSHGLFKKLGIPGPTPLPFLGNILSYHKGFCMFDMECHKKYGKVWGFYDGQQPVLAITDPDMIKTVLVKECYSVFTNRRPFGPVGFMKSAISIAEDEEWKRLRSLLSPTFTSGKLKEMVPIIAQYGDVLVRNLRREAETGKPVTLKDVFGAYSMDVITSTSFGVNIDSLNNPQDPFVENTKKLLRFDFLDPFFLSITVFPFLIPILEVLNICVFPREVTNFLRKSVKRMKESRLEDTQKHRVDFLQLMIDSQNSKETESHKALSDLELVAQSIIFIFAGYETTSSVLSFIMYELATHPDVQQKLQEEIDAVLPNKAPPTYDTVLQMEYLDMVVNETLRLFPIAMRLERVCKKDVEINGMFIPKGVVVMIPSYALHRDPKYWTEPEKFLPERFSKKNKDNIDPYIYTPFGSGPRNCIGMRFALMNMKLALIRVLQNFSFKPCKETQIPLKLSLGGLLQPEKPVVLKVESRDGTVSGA

This assay addresses Cytochrome P450 3A4 (Homo sapiens) (UniProt P08684). Kind of assay: Cytochrome panel assay with activity outcomes. To be noted: recombinant CYP, pro-luciferin dealkylation, luminescence, p450-cyp3a4; series mostly up to 57.1 µM; activity, negative = inhibition: at the top concentration.
Consider `COc1cccc(-c2nc(NCc3cnc(C)cn3)c3ccccc3n2)c1`, for which the AC50 was 2.51 µM (active).

In the case of `O=C(Nc1cc(-c2nc3ccccc3s2)ccc1Cl)c1ccc2c(c1)OCO2`, the concentration at half-maximal activity (AC50) was 2.24 µM (active).

In the case of `CCN1C(=O)[C@H]2[C@H]3[C@H](O)[C@H](O)C/C(=N/OCC(C)C)[C@@H]3CC[C@@H]2C1=O`, the activity, negative = inhibition was -6.7% [at 11.4 µM].

On to `O=C(NC(=S)Nc1cccc(Cl)c1N1CCCCC1)c1cccs1`, for which the activity, negative = inhibition was -1.51% [at 2.29 µM].

As to `Cc1cn([C@H]2C[C@H](O)[C@@H](COC(N)=O)O2)c(=O)[nH]c1=O`, the activity, negative = inhibition is -22.2% [at 11.4 µM].

With `CN1CCc2cc(Cl)c(O)cc2[C@@H](c2ccccc2)C1`, the “activity, negative = inhibition” value is -0.12%.

Turning to `O=[N+]([O-])c1ccc(Cl)c(/C=N/N2CCN(Cc3ccccc3)CC2)c1`, the “activity, negative = inhibition” value is -22.6%.

As for `C[C@@H](C(=O)NCCF)[C@H]1C[C@]1(C)[C@H](NC(=O)OCc1ccccc1)c1ccccc1`, the AC50 was 3.98 µM (active).

As to `N#Cc1cc(-c2ccc(Cl)cc2)cnc1Sc1ccccc1`, the “activity, negative = inhibition” value is -8.46%.

For the compound `CN(CCCNC(=O)c1cccn2c(=O)c3ccccc3nc12)Cc1ccccc1`, the AC50 is 1 µM (active).

On to `CCOc1ccccc1OCCOc1ccc(F)cc1`, for which the “activity, negative = inhibition” value was -15%.

In the case of `CCCCCCCCCCCCCCCCCCOC[C@@H](COP(=O)([O-])OCC[N+](C)(C)C)OC`, the “activity, negative = inhibition” value is 3.29%.

In the case of `CC(C)C(=O)N[C@H]1CCCN1C(=O)/C=C\c1ccccc1`, the activity, negative = inhibition is -20.7% [at 11.4 µM].

Regarding `CN1CCN2c3ncccc3Cc3ccccc3C2C1` (stereo unspecified), the “activity, negative = inhibition” value was -7.32%.

Turning to `O=C(CCCCCn1c(=S)[nH]c2cc3c(cc2c1=O)OCO3)N1CCN(C2CCCCC2)CC1`, the AC50 is 1.12 µM (active).

For `C=CCN(CC=C)C(=S)NC(=O)c1ccc(OC)c(Br)c1`, the concentration at half-maximal activity (AC50) was 0.891 µM (active).

`O=C(O)C1CC2(C1)CC(C(=O)O)C2` (stereo unspecified): the activity, negative = inhibition is 5.16% [at 11.4 µM].

Take `CCOC(=O)c1[nH]c(C(=O)O)c(CCC(=O)OC)c1C`: the “activity, negative = inhibition” value was 6.89%.

On to `CN(C)C(=O)c1ccc(-c2cncnc2NCc2cccs2)cc1`, for which the AC50 is 3.16 µM (active).

In the case of `Nc1ccc(S(=O)(=O)Nc2nccs2)cc1`, the activity, negative = inhibition was -15.7% [at 25.6 µM].

As to `COC(=O)[C@@]1(Cc2ccc(F)cc2)[C@H]2c3cc(C(=O)N4CCCC4)n(CCc4ccc(OC)c(Br)c4)c3C[C@H]2CN1C(=O)c1ccccc1`, the AC50 was 2.51 µM (active).

Consider `O=c1oc(-c2cccs2)nc2ccc(Br)cc12`, for which the “activity, negative = inhibition” value is -22.2%.

Turning to `CCC(=O)Nc1c2c(nc3c1CCC3)CCCC2`, the “activity, negative = inhibition” value was -10.1%.

Turning to `CS(=O)(=O)Nc1cccc(-c2ccc3ncnc(NC4CCNCC4)c3c2)c1`, the “activity, negative = inhibition” value is -27.5%.

As to `Cc1ccccc1-c1ccc2ncnc(NC3CC3)c2c1`, the half-maximal activity concentration (AC50) was 3.16 µM (active).

As for `CC(=O)O[C@]1(C)N=NC2(CCCCC2)O1`, the activity, negative = inhibition is -7.61% [at 11.4 µM].

For the compound `O=C(CC(=O)NN=C1CCCC1)NCCc1ccccc1`, the activity, negative = inhibition was 4.31% [at 2.29 µM].

Turning to `COc1ccc(NC(=O)CSc2nnc(Cc3cccn3C)n2CCc2ccccc2)c(OC)c1`, the AC50 was 2.24 µM (active).

Take `CS(=O)(=O)N1CCC2(CC1)CN(C(=O)Nc1ccccc1)C2`: the “activity, negative = inhibition” value was -13%.

For `c1ccc(C2OCC3(CO2)COC(c2ccccc2)OC3)cc1` (stereo unspecified), the AC50 entry was “inactive”.

As for `CC(C)[C@H](N)c1nnc(SC/C=C/c2ccccc2)o1`, the AC50 was 1.26 µM (active).

On to `CCn1c(CSCc2ccc(C)cc2)nnc1SCC(=O)NCc1ccccc1`, for which the AC50 is 7.94 µM (active).

Turning to `CCC(CC)C(=O)Nc1cccc(/C(C)=N\NC(=O)c2ccc(C)s2)c1`, the concentration at half-maximal activity (AC50) was 7.94 µM (active).

Consider `O=C(CCNC(=O)Cn1cnc2ccccc2c1=O)NCC1COc2ccccc2O1` (stereo unspecified), for which the activity, negative = inhibition was 5.27% [at 2.29 µM].

Turning to `O=C(Nc1ccccc1)C(Cc1ccccc1)NC(=O)C12CC3CC(CC(C3)C1)C2` (stereo unspecified), the AC50 result was “inactive”.

For the compound `COC(=O)[C@@]1(Cc2ccc(F)cc2)[C@H]2c3cc(C(=O)N4CCCC4)n(CCc4ccc(O)c(O)c4)c3C[C@H]2CN1C(=O)c1ccccc1`, the AC50 is 2.51 µM (active).

For `Cn1cccc1C(=O)N1CCC2(CCN(Cc3ccccc3)CC2)CC1`, the “activity, negative = inhibition” value was -3.29%.

As for `CCCCCC(=O)Nc1cccc(-c2nc3ncccc3o2)c1`, the AC50 was 15.8 µM (active).

Regarding `CCOC(=O)CSc1cc(C(F)(F)F)nc(-c2ccccn2)n1`, the “activity, negative = inhibition” value was 25.3%.

Turning to `O=c1[nH]ncn2cccc12`, the “activity, negative = inhibition” value was 1.41%.

Turning to `N=C(C[C@@H](O)COc1ccccc1-c1ccccc1)N1CCCCC1`, the “activity, negative = inhibition” value is -25.3%.

As for `CC(C)NCC[C@@H](O)c1cc2ccccc2o1`, the activity, negative = inhibition was -4.13% [at 11.4 µM].

Regarding `Cc1ccc(NS(=O)(=O)c2ccccc2Cl)c2c1CC(C)(C)O2`, the AC50 is 0.708 µM (active).

As to `COC(=O)[C@H]1C[C@@H]1[C@H](NC(C)=O)c1ccccc1`, the “activity, negative = inhibition” value was -23.7%.

Regarding `CNc1nc(-c2ccc(N(C)C)cc2)nc2ccccc12`, the AC50 was 15.8 µM (active).

With `Cc1oc(-c2cccc(Cl)c2)[n+]([O-])c1C`, the “activity, negative = inhibition” value is 1.66%.
